Measurements taken from PubChem BioAssay (NCI).
This is part of a sample that, as a whole, favours compounds with a hit. Of some 83,000 tested, about 20% had one in any assay.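 In brief: 96-well plates, 48 h treatment, single concentration, percent growth endpoint.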 Active and inactive are the calls of the source. Rule for the calls: active = growth percent below 10; inactive = the rest.

The compounds below were run on MDA-MB-468 breast (assay: NCI-60 one-dose screen, 48 h (100 = growth as untreated, 0 = no growth, -100 = all killed)). Conditions: 10 µM unless noted.

SMILES	growth
O=C(Nc1ccc(Cl)c(Cl)c1)NC(CO)(CO)CO	95.9% (inactive)
CC(=O)OC[C@H]1OC(Sc2sc(C(=O)c3ccc(Br)cc3)c(N)c2-c2nc3ccccc3s2)[C@H](OC(C)=O)[C@@H](OC(C)=O)[C@H]1OC(C)=O (some centres not stated)	91.9% (inactive)
CN1CCN(Cc2ccc(NC(=O)c3[nH]ncc3Nc3ncnc4c3CCC4)cc2)CC1	9.05% (active)
CC/C(=C(/c1ccc(Cl)cc1)c1ccc(OCCN(C)C)cc1)c1ccc(Cl)cc1	50.7% (inactive)
CCSc1cnnc2ccccc12	105% (inactive)
COc1cc(C2C(C#N)=C(N)Oc3cc4c(cc32)OCO4)cc2c1OCO2 (configuration not stated)	-8.15% (active)
CN(Cc1cnc2nc(N)nc(N)c2n1)c1ccc(C(=O)N[C@@H](CCc2nn[nH]n2)c2nn[nH]n2)cc1	52.8% (inactive)
CCN(CC)c1ccc(C(=O)c2ccccc2)cc1	105% (inactive)
O=C(c1ccccc1)c1c(/C=C/c2ccccc2)nc2ccccc2c1/C=C/c1ccc(Br)cc1	94.3% (inactive)
CC1CC(C)S(=O)(=O)C1 (configuration not stated)	112% (inactive)
CC(C)(N)COS(=O)(=O)O	107% (inactive)
C=C(C)[C@@H]1CC[C@]2(COC3CCCCO3)CC[C@]3(C)[C@H](CC[C@@H]4[C@@]5(C)C=C(C=O)C(=O)C(C)(C)[C@@H]5CC[C@]43C)[C@@H]12 (some centres not stated)	-53.1% (active)
COc1ccc(/C=C2/C(=O)N=C3N2NC(c2ccccc2)=CN3c2ccccc2)cc1	88.9% (inactive)
Cc1cc2cc3cc(C)c(N(C)C)cc3nc2cc1N(C)C	23.9% (inactive)
COc1ccc(-c2cn(Cc3cc4ccccc4s3)nn2)cc1OCCN1CCCCC1	63.8% (inactive)
CC12O[C@H](C[C@@H](OC(=O)CCC(=O)O)[C@H]1O)n1c3ccccc3c3c4c(c5c6ccccc6n2c5c31)C(=O)NC4=O	25.9% (inactive)
O=C1c2cccc3cccc(c23)C(=O)N1Nc1nc(NC2CCCCC2)nc(N2CCOCC2)n1	114% (inactive)
CCSc1nc(-c2ccco2)n2nc(-c3ccco3)cc2n1	-67.7% (active)
Cc1ccc2c(n1)C(=O)C(Cl)=C(Nc1cccc(C(=O)OC(C)(C)C)c1)C2=O	-57.7% (active)

SMILES	growth
O=C1C=CC2=C3c4cc(O)c(O)cc4CC3(O)COC2=C1O (configuration not stated)	102% (inactive)
CN1CCN(Cc2ccc(NC(=O)c3cncc(C#Cc4cnc5cccnn45)c3)cc2C(F)(F)F)CC1	37.8% (inactive)
Cc1ccc(C2=C/C(=C/c3ccc(Br)cc3)C(=O)N2CCc2ccc(S(N)(=O)=O)cc2)cc1	92.7% (inactive)
O=C(CCNC(=O)c1nc(-c2ccccc2)n(-c2ccc(Cl)cc2)n1)NO	107% (inactive)
COc1cc(-c2nc(SCCC(C)C)nc(Nc3ccc(F)cc3)c2C#N)cc(OC)c1OC	96.8% (inactive)
O=C(CC1Sc2ccccc2NC1=O)NNc1cccc(Cl)c1Cl (configuration not stated)	95.2% (inactive)
COc1ccc2c(c1)C(=O)c1c-2c(OCCN(C)C)nc2ccccc12	44.8% (inactive)
CN1CCN(c2ccc(NC3=C(Cl)C(=O)c4ncccc4C3=O)cc2C#N)CC1	-65% (active)
CC1OC(C(=O)N2CCN(CCO)CC2)CC1COC1CCCCC1 (configuration not stated)	94.6% [50 µM] (inactive)
N#CC1(Nc2ccc3c4c(cccc24)CC3)CCCCC1	-35.3% (active)
COc1ccc(C(C)=C(c2ccc(OCCN3CCCCCC3)cc2)c2ccc(OCCN3CCCCCC3)cc2)cc1	-69.5% (active)
O=C1Nc2c(ccc(Cl)c2Cl)/C1=C/c1ccc([N+](=O)[O-])cc1	103% (inactive)
O=C(Nc1cccc(C(=O)N2CCc3ccc(Cl)cc32)c1)c1ccco1	-0.651% (active)
COc1ccc2c(c1)/C(=C1/S/C(=N/c3nnc(C)s3)NC1=O)C(=O)N2Cc1ccc(Br)cc1	25.8% (inactive)
Nc1nc2ccc(CNc3ccc(C(=O)NC(CC(=O)O)C(=O)O)cc3)cc2c(=O)[nH]1 (configuration not stated)	81.6% (inactive)
C[C@]12C=CC(=O)C=C1[C@@H](F)C[C@@H]1[C@@H]2[C@@H](O)C[C@@]2(C)[C@H]1CC[C@]2(O)C(=O)CO	123% (inactive)
Clc1ccc(-c2cn3cc(Cc4ccc(Cl)c(Cl)c4)sc3n2)cc1	80.5% (inactive)
COc1cc(/C=C2\CN(S(=O)(=O)c3ccccc3)C/C(=C\c3cc(CN4CCCCC4)c(O)c(OC)c3)C2=O)cc(CN2CCCCC2)c1O	53.2% (inactive)
